In PubChem BioAssay (NCATS):
Results filed as inconclusive are left out. Entries that show only a call come without a potency. Activity calls are given as the source filed them. The call rests on the fitted dose curve; in most records, active means well fitted inhibition curve with a large enough effect; inconclusive means small, poorly fitted or top-dose-only effect; inactive means flat fitted curve, though single readings scatter.

Each molecule was assayed against Calcium and integrin-binding protein 1 (Homo sapiens) (UniProt Q99828) (assay: Primary qHTS for Identification of Calcium Integrin Binding Protein 1 (CIB1) Competitor (AID 1508620;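 further: GST tagged CIB1 binding a fluorescein labelled alphaIIb integrin peptide tracer; top concentration of the series differs between compounds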)). Settings: CIB1-GST / FITC-alphaIIb peptide fluorescence polarization; series mostly up to 114 µM.
Sequence of Calcium and integrin-binding protein 1 (Homo sapiens) (Q99828 whole entry, looked up): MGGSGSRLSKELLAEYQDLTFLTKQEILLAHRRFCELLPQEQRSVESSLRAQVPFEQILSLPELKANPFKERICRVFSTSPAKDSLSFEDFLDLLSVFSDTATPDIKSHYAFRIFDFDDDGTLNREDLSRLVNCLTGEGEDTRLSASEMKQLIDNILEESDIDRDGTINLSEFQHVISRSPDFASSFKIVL
How it was run: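 Fluorescence polarization competition: CIB1-GST (1 uM final) preincubated with compound 15 min at room temperature, then FITC-labeled alphaIIb peptide (100 nM final) added for another 15 min. Polarization read at Ex 480/Em 540.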
With `O=C(c1ccco1)N1CCN(c2nc(-c3ccc(Br)cc3)cs2)CC1` the Potency was “inactive”.
With `O=C(c1ccc(-c2cnc3c(O)cccc3c2)cc1)N1CCNCC1` the Potency was “inactive”.
With `COc1ccc(O)c(-c2nc3ccccc3c(=O)n2Cc2ccccc2)c1` the Potency was “inactive”.
`COc1ccc(OCc2cc(C3Nc4ccccc4C(=O)N3Cc3ccccc3)ccc2OC)cc1` (configuration not stated) was tested, and the Potency was “inactive”.
`Oc1ccc(/C=C/c2c(F)cccc2F)c2cccnc12` was tested, and the Potency was “inactive”.
`COc1ccc(O)c(CNc2ccc(S(=O)(=O)Nc3nccs3)cc2)c1` was tested, and the Potency was “inactive”.
For `COc1cccc(CNc2ccc(S(=O)(=O)Nc3nccs3)cc2)c1O`, the Potency was “inactive”.
`COc1ccc(-c2nc3ccccc3c(=O)n2Cc2ccccc2)cc1COc1ccc(NC(C)=O)cc1` was tested, and the Potency was “inactive”.
For `COc1ccc(C2N(Cc3ccccc3)C(=O)c3ccccc3N2C)cc1COc1ccc(NC(C)=O)cc1` (configuration not stated), the Potency was “inactive”.
With `Fc1ccc(-c2ccc(Nc3nc(-c4ccncc4)nc4ccccc34)cc2F)c(F)c1` the Potency was “inactive”.
For `Cn1ncc(Cl)c1C1N=C(Nc2nc3ccccc3o2)NC2=C1C(=O)CCC2` (configuration not stated), the Potency was “inactive”.
With `COc1cccc(C2=Nn3c(nnc3-c3cccc(OC)c3)SC2)c1` the Potency was “inactive”.
With `COc1cccc(C2c3c(ncn(-c4ccccc4Cl)c3=N)Oc3ccc4ccccc4c32)c1` (configuration not stated) the Potency was “inactive”.
In the case of `C[C@@H](N)C(=O)Nc1cccc(-c2nn3c(=O)cc(N4CCNCC4)nc3s2)c1`, the Potency is reported as “inactive”.
In the case of `O=C(Nc1cc(C(F)(F)F)cc(C(F)(F)F)c1)Nc1nnc(-c2ccncc2)s1`, the Potency is reported as “inactive”.
In the case of `c1cncc(-c2ccc(CNc3nc(N4CCOCC4)nc4ccccc34)cc2)c1`, the Potency is reported as “inactive”.
For `O=C(NCCc1nc2ccccc2n1CCOc1ccccc1F)C1CCCCC1`, the Potency was “inactive”.
